The list is not random: actives were taken first. Their share in the collection is about 32%.
CYP2C9 inhib: human CYP2C9 inhibition; P11712; CYP2C9 Supersomes, luciferin-H conversion, luminescence; inhibition, % at 5 µM; 20% of 96,000 active;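 active = blocking of liver enzyme CYP2C9 beyond about 50% at 5 µM, limit read from the data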
CYP2C9 act: CYP2C9 (human) activation; P11712; recombinant CYP2C9, luciferin-H conversion, luminescence; active compounds read high; factor 1 = untreated enzyme, 0 = blocked; activation factor at 5 µM; 1.4% of 96,000 active; AID 1024;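 active = activation factor of 2 or more for CYP2C9 at a 5 µM dose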
PostGolgi yeast: growth inhibition of a yeast mutant, post-Golgi transport screen; AID 739; inhibition, % at 10 µM; post-Golgi transport phenotypic cell assay; 0.9% of 98,000 active;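 note: yeast cells grown in 1536-well plates; yeast grown about 18 h at 30C before absorbance read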
PostGolgi ctrl: growth of the yeast control strain, post-Golgi counter-screen; efflux-deficient yeast background strain, growth absorbance A615, 16 h; inhibition, % at 10 µM; 5% of 98,000 active
CYP2C19 act: cytochrome P450 2C19 (human) activation. 96,000 tested, under 10 active. recombinant CYP2C19, luciferin-H EGE luminescence; active compounds read high; 0 = fully inhibited enzyme, 1 = untreated enzyme. AID 1025. P33261. activation factor at 5 µM;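 active = activation factor of at least 2 at 5 µM in the primary screen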
CYP2C19 inhib: inhibitors of human CYP2C19 | P33261 | CYP2C19 Supersomes, luciferin-H EGE luminescence, 30 min | inhibition, % at 5 µM | 21% of 96,000 active | AID 778;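 active = CYP2C19 inhibition above a set limit at 5 µM in the primary screen, cut at about 50% in these data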
Each line names hits and unclear results; the compound was inactive in the other large screens. Cut-off read from the data, not from the text of the source, unless noted: active = inhibition above about 30%; inactive = the rest.

O=C(Cc1cccs1)NCc1ccc(F)cc1	none
CCOC(=O)Cn1c(C)nc2ccccc21	none
Cc1ccc(OCC(=O)N2CCCCCC2)c(C)c1	CYP2C19 inhib 80
CC(C)Oc1ccc(NC(=O)Oc2ccccc2)cc1	none
O=C(CSc1ncc(-c2ccc(F)cc2)[nH]1)N1CCCCC1	CYP2C19 inhib 84
COC(=O)c1cc2ccccc2c(=O)s1	CYP2C19 inhib 61
CCn1ncc(C2=NOC(C(=O)Nc3ccc4c(c3)OCO4)C2)c1C (configuration not stated)	CYP2C19 inhib 56
CCc1ccc(N2C(=O)c3ccc4c5c(ccc(c35)C2=O)CC4)cc1	none
Cc1cc(C(=O)CSc2nnc(N)s2)c(C)n1CCc1ccc(Cl)cc1	CYP2C9 inhib 79, PostGolgi ctrl 41, CYP2C19 inhib 89
Cc1ccc(-c2csc(=S)n2CC(=O)OCC(=O)NC(C)C(C)C)cc1 (configuration not stated)	CYP2C9 inhib 69
CCOC(=O)C(C)Oc1ccc(C2NC(=O)NC(C)=C2C(=O)Nc2ccccc2C)cc1 (configuration not stated)	none
O=C(Cn1nnc(-c2ccccc2Cl)n1)N1CCN(S(=O)(=O)c2ccc(Cl)cc2)CC1	none
O=[N+]([O-])c1c(NCCCO)cc(Sc2nc3ccccc3s2)c2nonc12	none
c1ccc(Cc2nnc3sc(-c4cccs4)nn23)cc1	CYP2C9 inhib 55, CYP2C19 inhib 60
CC(=O)c1ccc(N=Cc2c(O)n(-c3cc(Cl)ccc3N3CCOCC3)c(=O)c3ccccc23)cc1	none
O=S(=O)(NC1=NCCC1)c1cccs1	none
CCCCC1(C)NC(=O)c2c(C)sc(C(=O)OCC)c2N1 (configuration not stated)	CYP2C9 inhib 94
CC1=C(C(=O)Nc2ccccc2C)C(c2cccnc2)n2nc(CCCO)nc2N1 (configuration not stated)	CYP2C9 inhib 53
CCN(c1ccccc1)S(=O)(=O)c1cc(C(=O)O)ccc1C	none
CC(C)CN(CC(C)C)S(=O)(=O)N1CCC(C(=O)NCCc2ccc(Cl)cc2)CC1	CYP2C9 inhib 54, CYP2C19 inhib 54
CCOC(=O)CC(=O)CSc1nc(-c2ccc3c(c2)OCO3)cc(C(F)(F)F)c1C#N	CYP2C9 inhib 53
CCC(=O)N1CCN(c2ccccc2NC(=O)COc2cccc(C)c2)CC1	CYP2C9 inhib 58
CCCCOc1ccc(-c2nnn(C(C)(C)C(=O)OC)n2)cc1	CYP2C9 inhib 57
Cc1ccc(Oc2ncc(CN3CCOCC3)s2)cc1	CYP2C19 inhib 79
O=C(Nc1ccccc1C(=O)NCc1ccc(Cl)cc1)c1ccco1	CYP2C9 inhib 58
C=CCn1c(SC/C=C/c2ccccc2)nnc1-c1sc(N)nc1C	none
COc1cccc(-c2nnc3sc(-c4ccccn4)nn23)c1	CYP2C19 inhib 63
CCCCCC(C(=O)O)C(C)CC(=O)NC1CCCCC1 (configuration not stated)	none
O=C(NN1C(=O)C2C(C1=O)C1C=CC2C12CC2)c1ccncc1 (configuration not stated)	CYP2C19 inhib 52
Cc1ccc(NC(=O)CCC(=O)NNC(=O)c2cccs2)c(C)c1	none
CSc1ccc(S(=O)(=O)NCc2ccccc2)cc1	CYP2C19 inhib 67
Cc1conc1NC(c1cccs1)c1ccc2cccnc2c1O (configuration not stated)	none
CCC(C)(C)NC(=O)CN(CC1CCCO1)C(=O)CCC(=O)Nc1nccs1 (configuration not stated)	none
CCC(=O)Nc1ccc2c(c1)C(=O)N(C)C2=O	none
Cc1ccc(-c2nc(SCC(=O)NCCN3C(=O)CSC3=O)[nH]c2-c2ccc(C)cc2)cc1	CYP2C9 inhib 64
CCCCNC(=O)CSc1nc2cc3c(cc2c(=O)n1CCCN(CC)CC)OCO3	none
O=C(Cc1ccccc1)NCCn1ccc2ccccc21	CYP2C19 inhib 76
Cc1ccnc(SCCn2c(N3CCC(C)CC3)nc3c2c(=O)[nH]c(=O)n3C)n1	none
